# PLCb3 inh: human PLC-beta3 inhibitors, primary screen, biochemical, fluorescence. actives 0.18% (n = 370,000). inhibition, % at 12.2 µM. AID 720704, 2013. Purified PLC-beta3, fluorogenic substrate. 1-phosphatidylinositol 4,5-bisphosphate phosphodiesterase beta-3 (Homo sapiens), Q01970; in the data active = inhibition above about 11%;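 also: 0% = median of compound wells on plate and 100% = full blocker control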
# Target sequence (Q01970 whole entry, looked up): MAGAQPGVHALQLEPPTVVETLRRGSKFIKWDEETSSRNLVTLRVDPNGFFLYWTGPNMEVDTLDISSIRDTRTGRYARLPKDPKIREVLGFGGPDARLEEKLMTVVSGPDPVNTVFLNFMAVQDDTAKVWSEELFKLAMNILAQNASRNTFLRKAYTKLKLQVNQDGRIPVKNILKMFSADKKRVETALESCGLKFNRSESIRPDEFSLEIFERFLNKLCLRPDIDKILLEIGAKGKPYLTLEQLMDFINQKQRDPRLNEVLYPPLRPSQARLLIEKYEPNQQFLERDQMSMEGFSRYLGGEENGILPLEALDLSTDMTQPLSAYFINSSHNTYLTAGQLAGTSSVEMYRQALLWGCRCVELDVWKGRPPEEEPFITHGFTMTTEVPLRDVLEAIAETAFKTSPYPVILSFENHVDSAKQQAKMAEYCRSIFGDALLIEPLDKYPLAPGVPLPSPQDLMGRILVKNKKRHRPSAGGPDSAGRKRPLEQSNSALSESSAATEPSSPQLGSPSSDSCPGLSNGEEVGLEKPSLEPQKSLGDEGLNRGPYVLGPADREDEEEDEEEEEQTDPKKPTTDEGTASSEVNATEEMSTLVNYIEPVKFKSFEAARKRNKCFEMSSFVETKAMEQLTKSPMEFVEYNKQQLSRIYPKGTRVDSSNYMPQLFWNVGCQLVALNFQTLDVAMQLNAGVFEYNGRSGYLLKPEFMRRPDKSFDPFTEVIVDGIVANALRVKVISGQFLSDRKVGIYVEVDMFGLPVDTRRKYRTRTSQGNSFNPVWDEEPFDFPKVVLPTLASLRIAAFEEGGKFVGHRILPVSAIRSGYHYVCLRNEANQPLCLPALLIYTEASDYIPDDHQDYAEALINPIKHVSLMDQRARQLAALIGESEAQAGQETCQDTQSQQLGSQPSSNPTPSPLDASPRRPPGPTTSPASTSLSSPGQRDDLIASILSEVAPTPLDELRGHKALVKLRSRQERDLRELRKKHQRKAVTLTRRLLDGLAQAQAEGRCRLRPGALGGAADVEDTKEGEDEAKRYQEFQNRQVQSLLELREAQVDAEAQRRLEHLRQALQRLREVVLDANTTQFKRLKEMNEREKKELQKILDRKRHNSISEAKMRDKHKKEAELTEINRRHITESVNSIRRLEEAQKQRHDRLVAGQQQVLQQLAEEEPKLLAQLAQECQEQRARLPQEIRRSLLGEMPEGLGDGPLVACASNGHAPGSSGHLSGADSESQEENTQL
# ADAM17 inh: ADAM17 inhibitors, primary screen, biochemical, QFRET; Disintegrin and metalloproteinase domain-containing protein 17 (Homo sapiens), P78536; recombinant ADAM17, EDANS/DABCYL FRET peptide cleavage; inhibition, % at 6.95 µM; actives 0.83% (n = 370,000);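 active = inhibition above the mean of compounds lying between control limits plus 3 SD, set per campaign, cut at about 8.5% in these data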;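 also: 0% = DMSO-only wells as the low control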
# PLCg1 inh: PLC-gamma1 enzyme inhibitors, primary screen, biochemical, fluorescence, purified enzyme | 1-phosphatidylinositol 4,5-bisphosphate phosphodiesterase gamma-1 (Homo sapiens), P19174 | fluorogenic substrate | inhibition, % at 12.2 µM | actives 0.84% (n = 370,000); in the data active = inhibition above about 9.5%
# ADAM10 inh: human ADAM10 inhibitors, primary screen, biochemical, QFRET, HTS; Disintegrin and metalloproteinase domain-containing protein 10 (Homo sapiens), O14672; recombinant ADAM10, EDANS/DABCYL FRET peptide cleavage, 3 h; inhibition, % at 7 µM; actives 0.62% (n = 370,000); AID 720582, 2013;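 active = inhibition above a per-campaign cutoff equal to the mean of compounds falling between control-based bounds plus 3 SD, cut at about 20% in these data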;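 also: 0% = DMSO wells while the 100% control is not disclosed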
# proKLK7 act: proKLK7 zymogen activators, primary screen, biochemical, fluorescence intensity; purified proKLK7, EDANS-DABCYL substrate fluorescence; 100% is mature enzyme control, 0% vehicle; actives 0.9% (n = 370,000); Kallikrein-7 (Homo sapiens), P49862; AID 652039, 2013; activation, % at 7 µM;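 active = activation above the mean of all tested compounds plus 3 SD, computed per campaign excluding outliers beyond control limits, cut at about 13% in these data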
# An asterisk follows results filed as active; i = inactive; x = not tested or not shown; ! = a repeat was not active. Shown are actives, neighbours in structure and some others; about 2.9% of the full set was active somewhere.
SMILES,PLCb3 inh,ADAM17 inh,PLCg1 inh,ADAM10 inh,proKLK7 act
O=S(=O)(c1ccccc1)N(Cc1nc(-c2ccccc2)no1)C1CCCCC1,-12.7,7.2,15.2*,16.6,0.9
COc1cc(C2NCC(c3ccc(Cl)cc3Cl)c3c2[nH]c2ccccc32)cc(OC)c1OC (stereo not given),-2.2,22.0*,2.7,46.5*,0.8
CC(C)NC(=O)N[C@H]1C[C@@H]2O[C@H](CO)CC[C@@H]2O[C@@H]1CCc1ccc(-c2ccc(F)cc2)cc1,0.0,2.5,1.3,0.8,0.4
C[C@@]12C(=O)N(CC3CCCO3)CC(=O)N1[C@H]1c3cc(Cl)ccc3OC[C@@H]1[C@@H]2c1ccccc1 (stereo not given in full),0.6,3.2,10.4*,10.6,0.3
C=CC[C@@H](CC(=O)N[C@H](CO)Cc1ccccc1)C(=O)N[C@H](COC(=O)[C@H](CC=C)CC(=O)OC(C)(C)C)Cc1c[nH]c2ccccc12,4.2,16.6*,10.3*,28.7*,-0.5
Cc1onc(-c2ccc(Cl)cc2)c1-c1ccn(S(=O)(=O)c2ccccc2Cl)n1,0.2,3.1,-1.3,6.4,0.1
CC(C)[C@H](NC(=O)[C@@H]1Cc2c([nH]c3ccccc23)C2c3ccccc3C(=O)N21)C(=O)N1CCC[C@H]1C(=O)O (stereo not given in full),-23.5,-10.5,-16.0,-52.7,0.4
CCCCn1c(SCC(=O)NCc2ccco2)nc2ccc(N3CCOCC3)cc2c1=O,i,-62.4,i,-204.8,14.9*
O=C(O)c1cc(O)c2c(c1)[C@@H]([C@H]1c3cc(C(=O)O)cc(O)c3C(=O)c3c(O[C@@H]4O[C@H](CO)[C@@H](O)[C@H](O)[C@H]4O)cccc31)c1cccc(OC3O[C@H](CO)[C@@H](O)[C@H](O)[C@H]3O)c1C2=O (stereo not given in full),12.5*,2.8,7.4,-209.2,-0.1
Cc1oc2cc([N+](=O)[O-])c(O)c([N+](=O)[O-])c2c1C(=O)c1ccc(Cl)cc1,11.1*,7.5,10.4*,18.1,0.2
CC(C)(C)OC(=O)NCCCC[C@H](NC(=O)c1[nH]cnc1C(=O)N[C@@H](Cc1ccccc1)C(=O)OC(C)(C)C)C(=O)OC(C)(C)C,3.0,1.4,4.7,1.4,0.4
Cc1ccc(-c2cc(C(=O)N3CCCC3)c3ccccc3n2)s1,i,i,i,i,2.2
COc1ccccc1-c1cccc(-c2nc(C(=O)N3CCCCC3)cc3c2[C@@H](CCO)N(S(=O)C(C)(C)C)C3)c1 (stereo not given in full),1.1,1.7,-1.5,2.1,0.4
OC(c1ccccc1)(c1ccccc1)C1CCN(CCCOc2ccc(F)cc2)CC1,3.7,1.4,11.1*!,4.8,-0.3
CC(=O)Nc1nc2ccccc2n1CCN(C)C,12.6*,4.6,2.7,6.3,-0.5
O=C(NCc1ccccc1)OCCCN1C(=O)CCC12CCCCC2,0.7,-1.7,-2.5,0.3,0.1
CCOC(=O)c1csc(NC(=O)C2CCCN(S(=O)(=O)c3ccccc3[N+](=O)[O-])C2)n1 (stereo not given),0.7,-1.4,1.0,-3.1,-0.1
C=CCn1c(COc2ccc3c(c2)CCCC3)nnc1SCC(=O)Nc1cccc(SC)c1,0.0,15.9*,-2.2,31.0*,0.1
O=C(c1ccccc1)c1ccccc1,10.7*,4.3,9.5,-3.5,0.2
CN(C)c1nc(N(C)C)nc(N(C)C)n1,2.3,-4.7,9.6*,-16.3,0.6
O=C(c1cc(-c2ccc(Cl)cc2)n[nH]1)N1CCc2ccccc2C1,-9.6,2.8,3.8,5.3,0.3
CC(C)CNc1cccc2c1S(=O)(=O)N(Cc1cn(Cc3cccc(F)c3)nn1)Cc1ccccc1O2,-37.6,-2.4,-19.5,-14.5,-4.7
C[C@@H](CO)N(Cc1cn(Cc2ccccc2)nn1)S(=O)(=O)c1ccccc1Br,-0.8,-4.5,-1.9,-10.6,0.7
Cc1csc(NC(=O)c2oc3ccccc3c2C)n1,-37.9,0.4,-40.2,-4.5,0.6
COc1ccc(C(=O)CN2C(=O)NC3(CCCc4ccccc43)C2=O)cc1OC (stereo not given),0.3,-1.0,5.0,-6.4,-0.2
SMILES,PLCb3 inh,ADAM17 inh,PLCg1 inh,ADAM10 inh,proKLK7 act
Cc1cc(C2C(C#N)=C(N)OC3=C2C(=O)CCC3)c(C)s1 (stereo not given),-2.2,-1.2,-1.9,5.2,-0.6
N#Cc1c(C(F)(F)F)cc(-c2ccccc2)[nH]c1=O,-467.2,i,-377.8,i,25.5*
CCCc1ccc(C2C3=C(CC(C)(C)CC3=O)NC3=C2C(=O)c2ccccc23)cc1 (stereo not given),5.7,7.9,10.3*,11.8,0.3
Cc1ccc(C(=O)NC2CCN(S(=O)(=O)c3ccccc3)CC2)cc1,0.3,-3.0,0.3,-1.6,-0.5
CN[C@H](C)C(=O)NC[C@H]1O[C@@H](n2ccc(N)nc2=O)[C@H](O)[C@@H]1O,-1.5,-4.5,-0.4,-6.1,-0.3
N=c1c(C(=O)NC2CCCCC2)cc2c(=O)n3ccccc3nc2n1Cc1ccco1,-476.8,-189.8,-313.2,i,0.8
Cn1c(C(=O)N2CCN(C(=O)c3ccco3)CC2)cc2c(=O)n3ccccc3nc21,i,i,i,i,45.8*
COCCN=c1scc(-c2cccs2)n1/N=C/c1ccc(O)c(O)c1O,-21.8,14.0*,-20.4,23.7*,-0.2
CC(=O)Nc1sc2c(c1-c1nc3ccccc3s1)CCOC2,i,-37.2,i,-136.9,x
CC1CCN(C(=O)c2[nH]c(C(F)(F)F)nc2-c2ccccc2)CC1,-2.8,-2.5,-0.5,-7.3,-0.8
COc1ccc2c(c1)OC[C@H]1[C@H]2N2C(=O)c3ccc(F)cc3NC(=O)[C@@]2(C)[C@H]1c1ccccc1,-7.6,9.1*,-3.3,19.2,-1.6
Cc1cc(C(=O)N[C@H](c2ccccc2)[C@@]2(C)C[C@@H]2[C@@H](C)C(=O)Nc2ccc3ccccc3c2)n(C)n1,6.4,12.7*,4.2,28.1*,0.3
COCCn1c(SCC(=O)Nc2ccccc2)nc2c1c(=O)[nH]c(=O)n2C,2.5,2.7,9.8*,-1.7,-0.9
O=C1CCC(N2C(=O)c3ccccc3C2=O)C(=O)N1 (stereo not given),3.7,0.1,1.8,6.6,0.7
O=C(CCN1C(=O)/C(=C/c2ccco2)SC1=S)Nc1ccc(C(=O)O)c(O)c1,-16.7,-2.4,29.2*,-3.5,0.5
Cc1cccc2cc(CN(CC3CCCO3)C(=O)NC3CCCCC3)c(=O)[nH]c12 (stereo not given),2.4,0.2,9.7*,1.0,-0.4
COc1ccc(CN[C@@H]2CC[C@@]34CCCN3C(=O)CCC[C@H]4C2)cc1OC,3.2,-1.6,-2.2,-1.5,x
CCSc1nc2c(c(=O)[nH]1)C(c1ccccn1)C1=C(CC(C)(C)CC1=O)N2 (stereo not given),-324.0,-307.2,-246.8,i,32.1*
CCOCCCn1c(=N)c(C(=O)NCc2ccc3c(c2)OCO3)cc2c(=O)n3ccccc3nc21,-28.1,-26.5,-17.6,-76.9,0.0
COc1cccc(-c2cccc3c2NC(=O)C3(C)Cc2cccc(F)c2)c1 (stereo not given),-0.8,3.0,-1.5,7.3,-1.0
O=c1c2ccccc2[nH]n1[C@@H](Cc1ccccc1)Cn1cc(-c2ccc(-c3ccccc3)cc2)nn1,-8.7,7.3,-7.6,13.3,-0.4
CCOC(=O)c1c(C)[nH]c(C)c1S(=O)(=O)NC(C)Cc1ccco1 (stereo not given),-6.0,-1.5,-0.3,6.7,-0.2
Cn1nc([N+](=O)[O-])nc1S(C)(=O)=O,3.2,-1.0,47.3*,7.5,-0.6
